We go through twelve compounds from PubChem BioAssay.

Assay [1] is described as follows: E. coli DRC41 culture turbidity changes, primary screen, E. coli filamentation inducer project, strain DRC41, OD650, 48 h (AID 1152).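 Also: E. coli MC1000 strain DRC41 lacking acrAB efflux pump and sulA.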 Particulars: E. coli DRC41 (acrAB sulA), higher = more signal, called active from +8 up or from −8 down.
The nature of assay [2]: small-molecule binders of probe aLefty1, primary screen, biochemical, small-molecule microarray, 635/667 nm fluorescence (AID 1153).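 Also: score merges spot fluorescence with signal-to-noise ratio from the scanned slide images.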 Particulars: higher = more signal.
Assay [3] in a line: PSAC antagonists in infected red cells, primary screen, cell-based, P. falciparum Indochina, OD700, 1 h (AID 1154). To be noted: P. falciparum Indochina infected RBC osmotic lysis, higher = more signal, called active from +8 up or from −8 down.
Assay [4] in a line: PSAC antagonists in infected red cells, primary screen, cell-based, P. falciparum Indochina, OD700, 2 h (AID 1155).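 Also: lysis reports solute entry through the parasite surface anion channel PSAC; channel blockers reduce lysis of infected cells.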 Particulars: P. falciparum Indochina infected erythrocytes, osmotic lysis OD700; higher = more signal, called active from +8 up or from −8 down.
The nature of assay [5]: osmotic lysis modulators in infected erythrocytes, primary screen, PSAC antagonist project, cell-based, P. falciparum Indochina, OD700, 3 h (AID 1156). To be noted: higher = more signal, called active from +8 up or from −8 down.
A short description of assay [6]: PSAC antagonists in infected red cells, primary screen, cell-based, P. falciparum Indochina, OD700, 18 h (AID 1157). To be noted: P. falciparum Indochina infected erythrocytes, osmotic lysis OD700, 18 h; higher = more signal, called active from +8 up or from −8 down.
Assay [7] in a line: modulators of S6 phosphorylation in cells, primary screen, cell-based, A549, cytoblot, luminescence, serum-stimulated (AID 1158).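 Also: serum-stimulated A549 lung adenocarcinoma cells; signal is phosphorylated S6 detected by cytoblot immunostaining with HRP secondary.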 To be noted: A549 phospho-S6 cytoblot, 5 h, higher = more signal.
Assay [8] concerns the target NADPH oxidase 2 (Homo sapiens) (UniProt P04839). In words: NOX2-dependent H2O2 signal modulators, primary screen, NOX inhibitor project, cell-based, HEK293-NOX2, PMA-stimulated, Amplex Red fluorescence (AID 1159). Also: test concentration not given here. Particulars: 45 min, higher = more signal, called active from +8 up or from −8 down.
Assay [9] addresses NADPH oxidase 4 (Homo sapiens) (UniProt Q9NPH5). Kind of assay: NOX4-dependent H2O2 signal modulators, primary screen, NOX inhibitor project, cell-based, HEK293-NOX4, tetracycline-induced, Amplex Red fluorescence (AID 1160). To be noted: 45 min, higher = more signal, called active from +8 up or from −8 down.
Assay [10] deals with NADPH oxidase 5 (Homo sapiens) (UniProt Q96PH1). Kind of assay: NOX5-dependent H2O2 signal modulators, primary screen, NOX inhibitor project, cell-based, HEK293-NOX5, Amplex Red fluorescence (AID 1161). Particulars: HEK293-NOX5, ionomycin, 45 min, higher = more signal.
NADPH oxidase 5 (Homo sapiens), sequence (Q96PH1 whole entry, looked up): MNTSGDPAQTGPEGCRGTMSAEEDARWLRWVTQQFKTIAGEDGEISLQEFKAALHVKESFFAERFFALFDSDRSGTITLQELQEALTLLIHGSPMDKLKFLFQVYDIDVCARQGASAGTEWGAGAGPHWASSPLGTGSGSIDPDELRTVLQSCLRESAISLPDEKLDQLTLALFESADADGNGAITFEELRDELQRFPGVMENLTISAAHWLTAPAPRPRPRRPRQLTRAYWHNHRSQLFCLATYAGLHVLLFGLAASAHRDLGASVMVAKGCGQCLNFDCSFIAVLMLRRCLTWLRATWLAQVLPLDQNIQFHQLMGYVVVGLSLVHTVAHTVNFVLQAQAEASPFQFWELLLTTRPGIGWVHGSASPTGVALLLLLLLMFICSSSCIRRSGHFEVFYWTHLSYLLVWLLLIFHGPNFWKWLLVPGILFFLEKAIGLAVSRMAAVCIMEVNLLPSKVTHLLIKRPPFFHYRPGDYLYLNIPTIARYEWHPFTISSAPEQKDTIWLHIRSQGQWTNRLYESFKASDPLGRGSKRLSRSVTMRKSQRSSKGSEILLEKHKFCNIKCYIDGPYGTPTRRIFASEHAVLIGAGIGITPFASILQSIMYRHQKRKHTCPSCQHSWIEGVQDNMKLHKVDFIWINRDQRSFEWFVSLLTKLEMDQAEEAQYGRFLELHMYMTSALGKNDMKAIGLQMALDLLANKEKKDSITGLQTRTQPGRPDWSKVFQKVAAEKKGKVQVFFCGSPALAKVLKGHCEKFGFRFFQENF

The source made the active and inactive calls.

NADPH oxidase 2 (Homo sapiens), sequence (P04839 whole entry, looked up): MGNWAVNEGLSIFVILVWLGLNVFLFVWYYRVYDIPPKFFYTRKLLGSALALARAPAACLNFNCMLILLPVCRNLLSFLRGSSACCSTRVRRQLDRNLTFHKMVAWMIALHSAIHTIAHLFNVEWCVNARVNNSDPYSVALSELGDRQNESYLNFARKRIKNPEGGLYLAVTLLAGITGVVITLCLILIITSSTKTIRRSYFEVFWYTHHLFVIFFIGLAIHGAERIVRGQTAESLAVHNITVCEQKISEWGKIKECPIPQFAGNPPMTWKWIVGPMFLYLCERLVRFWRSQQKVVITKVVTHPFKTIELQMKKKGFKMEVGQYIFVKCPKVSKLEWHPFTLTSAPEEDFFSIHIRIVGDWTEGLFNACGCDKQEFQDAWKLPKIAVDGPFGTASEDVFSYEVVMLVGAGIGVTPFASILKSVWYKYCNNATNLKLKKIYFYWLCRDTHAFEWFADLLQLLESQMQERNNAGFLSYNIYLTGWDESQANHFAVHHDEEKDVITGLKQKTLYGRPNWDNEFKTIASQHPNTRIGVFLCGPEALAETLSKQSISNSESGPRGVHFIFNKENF
NADPH oxidase 4 (Homo sapiens), sequence (Q9NPH5 whole entry, looked up): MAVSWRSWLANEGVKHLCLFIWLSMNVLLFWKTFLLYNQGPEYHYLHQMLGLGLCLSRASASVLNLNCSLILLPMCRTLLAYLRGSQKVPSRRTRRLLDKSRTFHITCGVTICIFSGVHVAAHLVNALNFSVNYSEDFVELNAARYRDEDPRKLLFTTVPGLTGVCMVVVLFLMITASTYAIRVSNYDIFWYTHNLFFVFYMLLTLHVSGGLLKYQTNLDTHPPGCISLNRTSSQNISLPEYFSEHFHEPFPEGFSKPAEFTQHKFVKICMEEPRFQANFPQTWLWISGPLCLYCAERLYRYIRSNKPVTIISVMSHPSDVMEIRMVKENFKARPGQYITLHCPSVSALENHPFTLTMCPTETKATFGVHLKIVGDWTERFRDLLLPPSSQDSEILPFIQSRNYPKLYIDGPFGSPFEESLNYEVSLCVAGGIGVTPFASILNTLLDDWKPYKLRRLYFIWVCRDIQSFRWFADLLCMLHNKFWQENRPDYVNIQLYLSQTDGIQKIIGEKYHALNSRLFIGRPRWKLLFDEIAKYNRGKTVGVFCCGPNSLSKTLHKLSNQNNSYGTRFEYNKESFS

Turning to `Oc1ccc2cc[n+](Cc3sc4ccccc4c3Cl)cc2c1`, the z-score is -0.669 (inactive) in assay [1]; 1.52 (inactive) in [3]; 0.109 (inactive) in assay [4]; 1.52 (inactive) in assay [5]; 0.352 (inactive) in assay [6]; 0.0138 in [7]. Further, the z-score was -0.121 (inactive) in [8], -1.23 (inactive) in [9] and -0.1 in assay [10]. Also, the composite z-score in [2] came out at 0.248.
Consider `CCCc1cc2c(n1Cc1cc(F)cc(F)c1)C(C)C1CN(C(=O)c3ccccc3)C(C)(C(=O)OC)C21` (stereo not given), for which the z-score is -1.55 (inactive) in [1]; 3.82 (inactive) in assay [3]; 0.144 (inactive) in assay [4]; 1.95 (inactive) in assay [5]; 0.251 (inactive) in [6]; -0.712 in assay [7]. For the same compound, the results for the z-score in [8], in assay [9] and in assay [10] were -1.69 (inactive), -2.91 (inactive) and -2.52, respectively. Also, the composite z-score in [2] was 0.269.
Consider `CC(C)C(=C=CC[C@H](O)c1ccc(OCCO)cc1)CCO`, for which the z-score in assay [1] was -0.595 (inactive); in [3], 9.47 (active); in assay [4] it was 1.99 (inactive); in [5], 1.11 (inactive); in assay [6], 0.553 (inactive); in [7] it was -0.365. The z-score is -1.06 (inactive) in assay [8], -0.581 (inactive) in assay [9] and -1.96 in assay [10]. In assay [2], the composite z-score amounted to 0.0945.
For the compound `CCCC[C@@H]1C[C@H]1[C@@H](NC(=O)c1cccs1)c1ccc(-c2ccccc2)cc1`, the z-score in assay [1] was -1.89 (inactive); in assay [3] it was 2.41 (inactive); in assay [4], 0.856 (inactive); in assay [5] it was -0.398 (inactive); in [6], 0.668 (inactive); in assay [7] it was -0.993. Moreover, the z-score in assay [8] was -0.939 (inactive); in [9], -0.827 (inactive); in [10], 0.936. Further, the composite z-score in assay [2] worked out at 0.142.
For the compound `CC(C)CNC(=O)[C@@]1(Cc2ccccc2I)c2ccccc2C(=O)N(C2CCCCC2)[C@H]1c1ccc(CO)cc1`, the z-score is -0.664 (inactive) in assay [1]; 3.85 (inactive) in assay [3]; 0.198 (inactive) in assay [4]; 2.26 (inactive) in assay [5]; 0.183 (inactive) in assay [6]; -0.141 in assay [7]. The z-score in [8] is -0.394 (inactive); in [9], 0.839 (inactive); in [10] it was 0.184. Also, the composite z-score in assay [2] came out at 0.257.
With `O=C(NC1CC1)[C@@H]1c2ccccc2C(=O)N(Cc2ccccc2Cl)[C@H]1c1ccc(CO)cc1`, the z-score in assay [1] is 4.2 (inactive); in assay [3] it was 3.45 (inactive); in [4] it was 0.652 (inactive); in [5] it was -1.05 (inactive); in assay [6], 0.204 (inactive); in [7] it was 2.67. In addition, the z-score in assay [8] was -1.1 (inactive); in assay [9], 0.54 (inactive); in [10], 0.33. Besides, the composite z-score in assay [2] is 0.208.
For the compound `O=C(NCCO)C1=C[C@H](Oc2ccccc2I)[C@@H](O)[C@H](N(Cc2ccco2)C(=O)Cc2ccccc2)C1`, the z-score was -0.673 (inactive) in assay [1]; 0.877 (inactive) in assay [3]; 0.799 (inactive) in [4]; 1.1 (inactive) in assay [5]; 0.304 (inactive) in assay [6]; 0.202 in assay [7]. The z-score is 1.34 (inactive) in assay [8], 0.254 (inactive) in assay [9] and 0.351 in assay [10]. In assay [2], this compound yielded a composite z-score of 0.0752.
For the compound `C=CCNC(=O)[C@@H]1[C@H]2C(=O)O[C@H](c3ccccc3)[C@H](c3ccccc3)N2[C@H](c2ccccc2OCCO)[C@@]12C(=O)N(C(=O)OCCOC)c1ccccc12`, the z-score is -0.91 (inactive) in assay [1]; 2.92 (inactive) in assay [3]; 1.24 (inactive) in assay [4]; -0.693 (inactive) in assay [5]; 1.05 (inactive) in [6]; -0.458 in assay [7]. Besides, the z-score in [8] is 1.88 (inactive); in [9], -0.691 (inactive); in [10] it was -0.1. Besides, in assay [2], the composite z-score was determined as 0.238.
Take `Cc1ccc(S[C@]2(C(=O)O)CC(=O)N(C(C)C)[C@@H]2c2ccc(CO)cc2I)cc1`: the z-score in [1] is 3.35 (inactive); in assay [3], 14.3 (active); in [4], 1.02 (inactive); in assay [5], 0.532 (inactive); in assay [6] it was -0.263 (inactive); in assay [7], 2.24. The z-score in assay [8] is 0.899 (inactive); in [9], -2.47 (inactive); in assay [10], 0.852. Further, the composite z-score in assay [2] came out at 0.775.
Turning to `CN1C(=O)C2C=CC(C(O)c3ccccc3)N(N(c3ccccc3)c3ccccc3)C2C1=O` (stereo not given), the z-score is -0.84 (inactive) in assay [1]; 0.581 (inactive) in assay [3]; 0.693 (inactive) in [4]; -0.284 (inactive) in assay [5]; 0.9 (inactive) in [6]; -0.809 in assay [7]. Moreover, the figures for the z-score in [8], in [9] and in [10] were -1.19 (inactive), -0.586 (inactive) and 0.121, respectively. In assay [2], this compound returned a composite z-score of 0.267.
For `COC(=O)[C@@]1(Cc2ccc(F)cc2)[C@H]2c3cc(C(=O)N(C)C)n(Cc4ccccc4)c3C[C@H]2CN1C(=O)c1ccccc1`, the z-score in assay [1] is -1.39 (inactive); in [3], 2.6 (inactive); in assay [4] it was 0.672 (inactive); in assay [5], 0.657 (inactive); in assay [6], 1.23 (inactive); in assay [7], -0.231. In addition, the z-score in [8] is 1.01 (inactive); in assay [9], 0.734 (inactive); in assay [10], 1.89. In assay [2], this compound returned a composite z-score of 0.342.
`C=CCOC(=O)[C@@H]1[C@H]2C(=O)O[C@H](c3ccccc3)[C@H](c3ccccc3)N2[C@H](c2ccc(OCCOC(=O)[C@H]3C[C@H]4C(=O)N5CCC[C@H]5C(=O)N4[C@H]3c3ccc(O)cc3)cc2)[C@@]12C(=O)Nc1ccc(I)cc12`: the z-score in assay [1] is 0.371 (inactive); in assay [3], 1.37 (inactive); in assay [4], -0.552 (inactive); in [5] it was 0.777 (inactive); in [6], -1.37 (inactive); in [7], 0.718. Moreover, the z-score was 0.986 (inactive) in assay [8], 1.1 (inactive) in assay [9] and 1.36 in assay [10]. Besides, in assay [2], the composite z-score was 0.19.
